# In PubChem BioAssay (Tox21):
# Where “and” joins values, the source holds several entries; their conditions need not be identical. Identical values can stand only once. Results filed as inconclusive are left out. Calls of active or inactive are those of the source. Unless noted, the call rests on the fitted dose curve; in most records, active means well fitted activation curve with a large enough effect in the repeat runs; inconclusive means weak or mixed curves, or effect the other way; inactive means no such curve, though single readings can be large or run the other way.
# Experiment: qHTS assay to identify small molecule antagonists of the estrogen related receptor signaling pathway with the pleiotropic PPARgamma coactivator (PGC) from Tox21 10K library - cell viability counter screen (AID 1224840; active means well fitted cell-killing curve with a large enough effect in the repeat runs, not every such curve was filed as active; further: nearly all actives have a fitted effect of over 40% in size; further: potency means the concentration at half of the fitted maximal effect)
# Conditions: PGC/ERR reporter cells viability, CellTiter-Fluor, 17.5 h; series mostly up to 92.4 µM; viability change, negative = cytotoxic: at the top concentration
# Outline: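 Counter-screen for cytotoxicity: after 17.5 h compound exposure at 37 C, CellTiter-Fluor reagent added to PGC/ERR cells for 30 min and fluorescence read. Cells were seeded at 2,000 per well 6 h before dosing.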
# On the % scale 0 is the no-effect control and ±100 the full control effect.
Compound,"viability change, negative = cytotoxic",Potency
CCc1cccc(CC)c1N(COC)C(=O)CS(=O)(=O)O,-2.67% (inactive),–
O=c1cccc[nH]1,-1.35% (inactive),–
CSc1ccc2c(c1)N(CCC1CCCCN1C)c1ccccc1S2 (stereo not given),–,30.5 µM (active) and 29.8 µM (active)
Cc1cnccn1,11.6% (inactive),–
CCOC(/C=C(\C)CCC=C(C)C)OCC,6% (inactive),–

# Experiment: qHTS assay to identify small molecule antagonists of the estrogen related receptor signaling pathway with the pleiotropic PPARgamma coactivator (PGC) from Tox21 10K library (AID 1224841; call rule not given here; further: actives are mostly falling curves and most rising ones were filed inactive; nearly all actives have a fitted effect of over 50% in size)
# Conditions: PGC/ERR reporter cell line, ONE-Glo luciferase, 18 h; series mostly up to 92.4 µM; activity, negative = inhibition: at the top concentration
# Outline: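 Luminescence (One-Glo, 30 min at room temperature) after 18 h compound treatment at 37 C of PGC/ERR reporter cells plated at 2,000 cells/well and settled 6 h beforehand.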
row,Compound,"activity, negative = inhibition"
1,CCCCOC(=O)C(C)CC (stereo not given),3.63% (inactive)
2,CC1=CCC(=O)O1,35.9% (inactive)
3,CCOCOCC,6.59% (inactive)
4,CCCC(=O)OCC(COC(=O)CCC)OC(=O)CCC,89.5% (inactive)
5,CC(C)=CCCC(C)O (stereo not given),17% (inactive)
6,C#CC(O)CCC (stereo not given),11.6% (inactive)
7,CCc1cccc(CC)c1NC(=O)C(=O)O,-14.1% (inactive)
8,O=C1OC(OC(=O)c2cccnc2Nc2cccc(C(F)(F)F)c2)c2ccccc21 (stereo not given),-7.75% [at 42.5 µM] (inactive)
9,C=CC/C=C/C/C=C/C/C=C/C,-11.7% (inactive)
10,CCOC(OCC)C(=O)c1ccccc1,-6.28% (inactive)
11,Cc1cccc(N(C)C)c1,22.1% (inactive)
12,CCCCCCCC/C=C/CCCOC(C)=O,4.97% (inactive)
13,CCCCOCC,19.6% (inactive)
14,O=c1cccc[nH]1,16.3% (inactive)

# Experiment: qHTS assay to identify small molecule agonists of the estrogen related receptor signaling pathway with the pleiotropic PPARgamma coactivator (PGC) from Tox21 10K library (AID 1224842); further: nearly all actives have a fitted effect of over 15% in size
# Conditions: PGC/ERR reporter cell line, luciferase ONE-Glo, 18 h; series mostly up to 92.4 µM; activation: at the top concentration
# Outline: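 PGC/ERR reporter cell line, 2,000 cells per well, incubated 6 h at 37 C before 23 nL compound in DMSO was added. After 18 h at 37 C, One-Glo luminescence read following 30 min at room temperature.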
row,Compound,activation
1,CC1(C)COCN1,2.65% (inactive)
2,CCCCOC(=O)C(C)CC (stereo not given),1.12% (inactive)
3,CO[Si](CCC1CCC2OC2C1)(OC)OC (stereo not given),0.387% (inactive)
4,CC1=CCC(=O)O1,1.14% (inactive)
5,C=C(C)CCCC,-3.91% (inactive)
6,CCOCOCC,0.414% (inactive)
7,CCCC(=O)OCC(COC(=O)CCC)OC(=O)CCC,5.14% (inactive)
8,CCO[Si](C)(C)OCC,-6.58% (inactive)
9,CS(C)(=O)=O,-4.64% (inactive)
10,CCCCCCCCCCCCN(CCO)CCO,-35.9% (inactive)
11,CC(C)=CCCC(C)O (stereo not given),0.0088% (inactive)
12,C#CC(O)CCC (stereo not given),-0.612% (inactive)
13,C/C=C/C(=O)C1=C(C)CCCC1(C)C,-19% (inactive)
14,CCc1cccc(CC)c1NC(=O)C(=O)O,-1.29% (inactive)
15,O=C1OC(OC(=O)c2cccnc2Nc2cccc(C(F)(F)F)c2)c2ccccc21 (stereo not given),-2.24% [at 42.5 µM] (inactive)
16,C=CC/C=C/C/C=C/C/C=C/C,-1.32% (inactive)
17,CCOC(OCC)C(=O)c1ccccc1,-0.267% (inactive)
18,Cc1cccc(N(C)C)c1,0.0864% (inactive)
19,CCCCCCCC/C=C/CCCOC(C)=O,1.54% (inactive)
20,Cc1cncc(C)c1,-3.21% (inactive)
21,CCCCOCC,0.639% (inactive)
22,CCc1cccc(CC)c1N(COC)C(=O)CS(=O)(=O)O,-0.203% (inactive)
23,O=c1cccc[nH]1,1% (inactive)
24,O=C1NCN(c2ccccc2)C12CCN(CCCC(c1ccc(F)cc1)c1ccc(F)cc1)CC2,-15.6% [at 42.5 µM] (inactive)
25,Cc1cnccn1,-0.0199% (inactive)
26,CCOC(/C=C(\C)CCC=C(C)C)OCC,0.0675% (inactive)
